The values that follow come from PubChem BioAssay.

Active and inactive are the calls of the source. No rule for the calls is given here.

Botulinum neurotoxin type A (Clostridium botulinum), sequence (P0DPI0 whole entry, looked up): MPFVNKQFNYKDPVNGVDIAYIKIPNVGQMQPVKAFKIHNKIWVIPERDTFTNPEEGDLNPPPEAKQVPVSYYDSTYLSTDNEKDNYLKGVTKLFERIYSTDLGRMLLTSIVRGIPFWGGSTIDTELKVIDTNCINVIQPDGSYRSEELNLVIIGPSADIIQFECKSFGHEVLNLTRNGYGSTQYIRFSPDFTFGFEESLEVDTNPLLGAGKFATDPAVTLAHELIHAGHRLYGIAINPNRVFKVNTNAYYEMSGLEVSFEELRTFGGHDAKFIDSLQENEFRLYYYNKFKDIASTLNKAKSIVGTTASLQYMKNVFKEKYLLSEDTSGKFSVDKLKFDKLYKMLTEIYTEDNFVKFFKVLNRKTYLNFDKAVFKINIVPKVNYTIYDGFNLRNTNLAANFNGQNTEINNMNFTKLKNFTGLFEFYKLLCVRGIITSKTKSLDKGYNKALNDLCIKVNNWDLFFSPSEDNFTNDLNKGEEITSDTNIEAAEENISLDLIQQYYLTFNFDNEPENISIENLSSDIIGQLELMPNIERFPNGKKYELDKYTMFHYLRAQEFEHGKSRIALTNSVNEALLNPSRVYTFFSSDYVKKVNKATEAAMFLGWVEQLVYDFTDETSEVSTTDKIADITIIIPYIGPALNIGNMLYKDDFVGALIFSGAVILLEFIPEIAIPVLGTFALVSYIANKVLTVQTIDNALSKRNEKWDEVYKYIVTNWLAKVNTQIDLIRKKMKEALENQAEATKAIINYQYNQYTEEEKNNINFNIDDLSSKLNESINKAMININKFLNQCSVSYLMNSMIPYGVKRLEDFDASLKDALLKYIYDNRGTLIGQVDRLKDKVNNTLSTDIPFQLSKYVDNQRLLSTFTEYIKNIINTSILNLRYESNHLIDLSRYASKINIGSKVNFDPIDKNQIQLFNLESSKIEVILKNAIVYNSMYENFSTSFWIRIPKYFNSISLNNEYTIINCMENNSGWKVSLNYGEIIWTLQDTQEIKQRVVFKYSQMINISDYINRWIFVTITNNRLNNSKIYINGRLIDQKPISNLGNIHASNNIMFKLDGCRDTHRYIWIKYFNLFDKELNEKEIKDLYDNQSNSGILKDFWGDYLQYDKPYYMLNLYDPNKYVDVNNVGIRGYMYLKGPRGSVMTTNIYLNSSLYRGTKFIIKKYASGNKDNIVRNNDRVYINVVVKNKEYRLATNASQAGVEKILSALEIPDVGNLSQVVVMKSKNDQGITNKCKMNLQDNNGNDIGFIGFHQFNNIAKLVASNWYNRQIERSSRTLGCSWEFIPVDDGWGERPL

The first assay has as its target Botulinum neurotoxin type A (Clostridium botulinum) (UniProt P0DPI0). In words: BoNT/A light chain protease inhibitors, biochemical, multiplex microsphere flow cytometry, validation set (AID 588460). Conditions: at 10 µM, hits give high values. Background: A flow cytometer gives signals particle by particle.
Broadly, the inhibition is the change of the read-out against control, counted positive when it falls. Turning to `Cc1ncoc1C(=O)N1CCCC(C(=O)c2ccc(-c3ccccc3)c(F)c2)C1` (stereo not given), the inhibition is -0.1% (inactive).

Turning to `Cc1c(OC(=O)CNC(=O)OC(C)(C)C)ccc2c3c(c(=O)oc12)CCC3`, the inhibition is -0.5% (inactive).

Turning to `CCN1C(=O)C(CC(=O)Nc2ccc(F)cc2)N(Cc2ccc3c(c2)OCO3)C1=S` (stereo not given), the inhibition was -0.3% (inactive).

With `Cc1ccc(-n2cc(CNCCN3CCOC3=O)c(-c3ccc(F)cc3)n2)cc1`, the inhibition was 1.5% (inactive).

Turning to `CC(C)NS(=O)(=O)c1ccc(OCC(=O)Nc2cccc(F)c2)cc1`, the inhibition was -0.3% (inactive).

Consider `COc1cccc(-n2c(C)c3c(OC)cccc(=O)c3c2C)c1`, for which the inhibition was -0.7% (inactive).

In the case of `CCCC(=O)O[C@]1(C(=O)CCl)[C@@H](C)C[C@H]2[C@@H]3CCC4=CC(=O)C=C[C@]4(C)[C@@]3(F)C(=O)C[C@@]21C`, the inhibition was -0.6% (inactive).

As for `CN(C(=O)C(Cl)Cl)c1ccc(OC(=O)c2ccco2)cc1`, the inhibition is 0.7% (inactive).

Take `CC(C)(C)NCC(O)COc1cccc2c1C[C@H](O)[C@H](O)C2` (stereo not given in full): the inhibition is 0.4% (inactive).

Turning to `CC12CCC(C(=O)N3CCCCC3)([C@H](Br)C1=O)C2(C)C` (stereo not given in full), the inhibition was -1.3% (inactive).

In the case of `Nc1cccc(C(=O)O)c1`, the inhibition is -0.3% (inactive).

For `O=C(CS(=O)(=O)c1ccccc1)c1ccc2c(c1)OCCO2`, the inhibition is 0.7% (inactive).

Take `CCC(NC(C)C)C(O)c1ccc(O)c(O)c1` (stereo not given): the inhibition is -0.9% (inactive).

In the case of `Cc1cc(=O)c2c(O)c(O)ccc2o1`, the inhibition is 2.5% (inactive).

Turning to `CCc1cc(=O)oc2cc(OCc3nn[nH]n3)ccc12`, the inhibition was -1.3% (inactive).

As for `Nc1ccc(-c2nc3ncccc3o2)c(Cl)c1`, the inhibition was -1.8% (inactive).

For the molecule `CCc1cc2c(=O)c(-c3nc(C)cs3)coc2cc1OC(C)C(=O)NCCO` (stereo not given), the inhibition was -0.8% (inactive).

For the molecule `C=CCN1C(=O)c2oc3ccccc3c(=O)c2C1c1ccc(O)c(OC)c1` (stereo not given), the inhibition was -0.6% (inactive).

As to `Cc1nc2cc3ccccc3cc2c(=O)[nH]1`, the inhibition is 1.5% (inactive).

Turning to `O=C(O)C1CCN(C(=O)COc2ccc3c4c(c(=O)oc3c2)CCC4)CC1`, the inhibition was -1.1% (inactive).

As for `COc1ccc(C(=O)Nc2cccnc2)cc1C(=O)Nc1cccnc1`, the inhibition was 1.3% (inactive).

`C[C@]12C[C@H](O)[C@H]3[C@@H](CCC4=CC(=O)CC[C@@]43C)[C@@H]1CC[C@@H]2C(=O)CO`: the inhibition is -0.6% (inactive).

For `COc1cccc(OCc2nnc(-c3cccs3)o2)c1`, the inhibition is -0.7% (inactive).

On to `Cc1ccc(S(=O)(=O)N[C@@H](Cc2ccccc2)C(=O)CCl)cc1`, for which the inhibition was 1.2% (inactive).

For the molecule `O=C(CCSc1ccccc1)N1CCCC1`, the inhibition was -0.9% (inactive).

Consider `O=C(NC1CC1)C1CCN(C2CCN(C(=O)Cc3ccc(F)cc3)CC2)CC1`, for which the inhibition was -0.6% (inactive).

In the case of `COc1ccc(C(Cl)=C(c2ccc(OC)cc2)c2ccc(OC)cc2)cc1`, the inhibition is -0.6% (inactive).

In the case of `COc1ccc2oc(C)c(C(N)=O)c2c1`, the inhibition was 0.5% (inactive).

`CCc1cc(-c2[nH]ncc2-c2ccc3c(c2)OCO3)c(O)cc1O`: the inhibition is -0.4% (inactive).

On to `COC(=O)c1ccc(NC(=O)c2ccccc2SC)cc1`, for which the inhibition is -0.2% (inactive).

In the case of `O=C(COc1ccccc1)N1CCN(c2ccccc2)CC1`, the inhibition is 0% (inactive).

Turning to `CN=C1c2cc3cc(OC)ccc3n2CCN1C`, the inhibition is -0.6% (inactive).

Consider `CC1(C)CC(=O)C(C2=NC(C)(C)Cc3ccccc32)=C(O)C1`, for which the inhibition is 0.9% (inactive).

Regarding `CC(C)N(C(=O)Cc1ccccc1[N+](=O)[O-])C(C)C`, the inhibition was -2% (inactive).

Turning to `Cc1nc2sccn2c(=O)c1CCN1CCC(=C(c2ccc(F)cc2)c2ccc(F)cc2)CC1`, the inhibition is -0.2% (inactive).

Consider `Cn1c(=O)[nH]c(=O)c2c1ncn2CCN1CCOCC1`, for which the inhibition is -1.5% (inactive).

Take `CSc1cccc(NC(=O)/C=C/c2ccccc2)c1`: the inhibition was -2.3% (inactive).

`CCOC(=O)c1cnc2ccc(C(=O)OC)cc2c1Nc1ccc2c(c1)OCCO2`: the inhibition is 0.1% (inactive).

Take `O=C(c1ccc([N+](=O)[O-])cc1)N1CCSC1c1ccccc1Cl` (stereo not given): the inhibition is -0.1% (inactive).

As to `CCCNC(=O)NS(=O)(=O)c1ccc(Cl)cc1`, the inhibition is -0.4% (inactive).

The next assay deals with Lethal factor (Bacillus anthracis) (UniProt P15917). In words: Lethal factor protease inhibitors, Bacillus anthracis, multiplex microsphere cleavage assay, validation set (AID 588461). Conditions: flow cytometry, at 10 µM, hits give high values.
Lethal factor (Bacillus anthracis), sequence (P15917 whole entry, looked up): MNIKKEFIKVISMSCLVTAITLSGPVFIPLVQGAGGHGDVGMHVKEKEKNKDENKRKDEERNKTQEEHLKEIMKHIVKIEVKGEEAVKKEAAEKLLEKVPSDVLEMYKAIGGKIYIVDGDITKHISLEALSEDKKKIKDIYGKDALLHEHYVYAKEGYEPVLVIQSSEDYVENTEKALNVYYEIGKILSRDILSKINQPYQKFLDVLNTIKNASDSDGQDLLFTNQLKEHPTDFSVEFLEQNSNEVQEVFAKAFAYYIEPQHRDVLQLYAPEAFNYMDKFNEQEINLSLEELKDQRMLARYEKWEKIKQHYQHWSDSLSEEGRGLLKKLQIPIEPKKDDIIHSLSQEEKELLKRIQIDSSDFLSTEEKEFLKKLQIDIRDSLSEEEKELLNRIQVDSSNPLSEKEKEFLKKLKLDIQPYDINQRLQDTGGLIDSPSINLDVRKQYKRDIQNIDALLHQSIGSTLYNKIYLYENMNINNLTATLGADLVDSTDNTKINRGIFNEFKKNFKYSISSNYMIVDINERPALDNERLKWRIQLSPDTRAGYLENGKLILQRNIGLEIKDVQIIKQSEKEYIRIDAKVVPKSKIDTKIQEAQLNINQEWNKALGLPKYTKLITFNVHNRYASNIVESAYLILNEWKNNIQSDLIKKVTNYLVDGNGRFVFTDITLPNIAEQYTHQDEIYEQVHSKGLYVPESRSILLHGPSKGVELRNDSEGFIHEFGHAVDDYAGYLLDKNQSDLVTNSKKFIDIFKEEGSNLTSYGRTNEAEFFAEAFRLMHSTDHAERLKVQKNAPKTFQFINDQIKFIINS
For the molecule `Cc1ncoc1C(=O)N1CCCC(C(=O)c2ccc(-c3ccccc3)c(F)c2)C1` (stereo not given), the inhibition was -5.3% (inactive).

Regarding `Cc1c(OC(=O)CNC(=O)OC(C)(C)C)ccc2c3c(c(=O)oc12)CCC3`, the inhibition is -2.2% (inactive).

On to `CCN1C(=O)C(CC(=O)Nc2ccc(F)cc2)N(Cc2ccc3c(c2)OCO3)C1=S` (stereo not given), for which the inhibition was -6.1% (inactive).

Take `Cc1ccc(-n2cc(CNCCN3CCOC3=O)c(-c3ccc(F)cc3)n2)cc1`: the inhibition is -7.8% (inactive).

As for `CC(C)NS(=O)(=O)c1ccc(OCC(=O)Nc2cccc(F)c2)cc1`, the inhibition was -0.8% (inactive).

With `COc1cccc(-n2c(C)c3c(OC)cccc(=O)c3c2C)c1`, the inhibition was -13.5% (inactive).

Regarding `CCCC(=O)O[C@]1(C(=O)CCl)[C@@H](C)C[C@H]2[C@@H]3CCC4=CC(=O)C=C[C@]4(C)[C@@]3(F)C(=O)C[C@@]21C`, the inhibition is 1% (inactive).

Take `CN(C(=O)C(Cl)Cl)c1ccc(OC(=O)c2ccco2)cc1`: the inhibition is -0.8% (inactive).

Take `CC(C)(C)NCC(O)COc1cccc2c1C[C@H](O)[C@H](O)C2` (stereo not given in full): the inhibition was 1.6% (inactive).

As to `CC12CCC(C(=O)N3CCCCC3)([C@H](Br)C1=O)C2(C)C` (stereo not given in full), the inhibition is 0.1% (inactive).

For the molecule `Nc1cccc(C(=O)O)c1`, the inhibition is 3.3% (inactive).

On to `O=C(CS(=O)(=O)c1ccccc1)c1ccc2c(c1)OCCO2`, for which the inhibition is 2.2% (inactive).

With `CCC(NC(C)C)C(O)c1ccc(O)c(O)c1` (stereo not given), the inhibition was -4% (inactive).

As for `Cc1cc(=O)c2c(O)c(O)ccc2o1`, the inhibition is -0.2% (inactive).

As for `CCc1cc(=O)oc2cc(OCc3nn[nH]n3)ccc12`, the inhibition is 1.9% (inactive).

Regarding `Nc1ccc(-c2nc3ncccc3o2)c(Cl)c1`, the inhibition was -10.9% (inactive).

In the case of `CCc1cc2c(=O)c(-c3nc(C)cs3)coc2cc1OC(C)C(=O)NCCO` (stereo not given), the inhibition was -2.1% (inactive).

With `C=CCN1C(=O)c2oc3ccccc3c(=O)c2C1c1ccc(O)c(OC)c1` (stereo not given), the inhibition is 1.1% (inactive).

On to `Cc1nc2cc3ccccc3cc2c(=O)[nH]1`, for which the inhibition was 3.7% (inactive).

Turning to `O=C(O)C1CCN(C(=O)COc2ccc3c4c(c(=O)oc3c2)CCC4)CC1`, the inhibition was 2.5% (inactive).

For `COc1ccc(C(=O)Nc2cccnc2)cc1C(=O)Nc1cccnc1`, the inhibition is -0.7% (inactive).

Turning to `C[C@]12C[C@H](O)[C@H]3[C@@H](CCC4=CC(=O)CC[C@@]43C)[C@@H]1CC[C@@H]2C(=O)CO`, the inhibition was -9.2% (inactive).

In the case of `COc1cccc(OCc2nnc(-c3cccs3)o2)c1`, the inhibition is 1.3% (inactive).

Regarding `Cc1ccc(S(=O)(=O)N[C@@H](Cc2ccccc2)C(=O)CCl)cc1`, the inhibition was 3.4% (inactive).

Regarding `O=C(CCSc1ccccc1)N1CCCC1`, the inhibition is -2.3% (inactive).

On to `O=C(NC1CC1)C1CCN(C2CCN(C(=O)Cc3ccc(F)cc3)CC2)CC1`, for which the inhibition was 4.9% (inactive).

In the case of `COc1ccc(C(Cl)=C(c2ccc(OC)cc2)c2ccc(OC)cc2)cc1`, the inhibition is -1.1% (inactive).

`COc1ccc2oc(C)c(C(N)=O)c2c1`: the inhibition is -0.4% (inactive).

Turning to `CCc1cc(-c2[nH]ncc2-c2ccc3c(c2)OCO3)c(O)cc1O`, the inhibition was 2.3% (inactive).

On to `COC(=O)c1ccc(NC(=O)c2ccccc2SC)cc1`, for which the inhibition is -5.4% (inactive).

`O=C(COc1ccccc1)N1CCN(c2ccccc2)CC1`: the inhibition is -0.7% (inactive).

Turning to `CN=C1c2cc3cc(OC)ccc3n2CCN1C`, the inhibition was -0.1% (inactive).

Consider `CC1(C)CC(=O)C(C2=NC(C)(C)Cc3ccccc32)=C(O)C1`, for which the inhibition is -0.4% (inactive).

As for `CC(C)N(C(=O)Cc1ccccc1[N+](=O)[O-])C(C)C`, the inhibition is -1.5% (inactive).

Regarding `Cc1nc2sccn2c(=O)c1CCN1CCC(=C(c2ccc(F)cc2)c2ccc(F)cc2)CC1`, the inhibition was -7.2% (inactive).

As for `Cn1c(=O)[nH]c(=O)c2c1ncn2CCN1CCOCC1`, the inhibition is -2.5% (inactive).

On to `CSc1cccc(NC(=O)/C=C/c2ccccc2)c1`, for which the inhibition was -8.2% (inactive).

Consider `CCOC(=O)c1cnc2ccc(C(=O)OC)cc2c1Nc1ccc2c(c1)OCCO2`, for which the inhibition was -1.2% (inactive).

Take `O=C(c1ccc([N+](=O)[O-])cc1)N1CCSC1c1ccccc1Cl` (stereo not given): the inhibition is -1.3% (inactive).

With `CCCNC(=O)NS(=O)(=O)c1ccc(Cl)cc1`, the inhibition was -1% (inactive).
